HT1080 IDH1KD tx = qHTS for induction of synthetic lethality in tumor cells producing 2HG: qHTS for the HT-1080-IDH1KD cell line; Potency, µM (top dose mostly 46.1 µM), for the others: at the top dose activity, negative = toxicity, actives largely listed as cytotoxic; HT-1080 IDH1 knockdown viability, ATP luminescence, 48 h; AID 686971, 2013; 360,000 tested, 2% active;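 further: potency means the concentration at half of the fitted maximal effect; 0% = DMSO wells and -100% = cell-free medium wells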
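CellTiter-Glo luminescence after 48 h compound exposure at 37 degrees C of IDH1-knockdown HT-1080 cells in 5% FBS RPMI. %Activity scaled between DMSO wells and cell-free media wells, with curves fitted and assigned curve classes.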
ELG1 repair inh = qHTS screen for small molecules that inhibit ELG1-dependent DNA repair in human embryonic kidney (HEK293T) cells expressing luciferase-tagged ELG1 | HEK293T ELG1-luciferase reporter, luminescence, 16 h; DNA damage induced by 5-fluorouridine | Potency, µM (doses to about 46.1 µM), inactives show top-dose activity change, negative = inhibition, most hits filed as inhibitors | 330,000 tested, 2.3% active; further: potency means the concentration at half of the fitted maximal effect; nearly all actives have a fitted effect of over 55% in size
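DMSO vehicle served as the neutral condition. Each well held 2,000 cells given 5-fluorouridine plus compound; after 16 hr at 37 °C/5% CO2, ONE-Glo was added and luciferase measured 30 min later.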
IL1B secr inh = qHTS for Inhibitors of Inflammasome Signaling: IL-1-beta AlphaLISA Primary Screen | AID 743279, 2014 | activity change, % at 57.5 µM | THP-1 LPS/ATP IL-1B secretion, AlphaLISA, 16 h; stronger effect = lower value | 360,000 tested, 4.7% active; in the data active means activity change below about -50%; inconclusive means mostly about -30% to -49%
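THP-1 cells pretreated 1 hr with compounds (up to 57.5 uM final), then stimulated with LPS (250 ng/mL final) plus ATP (1.25 mM final); secreted IL-1B measured by AlphaLISA after 16 hr, decreased signal indicating inhibition.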
HT1080NT lethal = qHTS for induction of synthetic lethality in tumor cells producing 2HG: qHTS for the HT-1080-NT fibrosarcoma cell line; HT-1080-NT fibrosarcoma viability, CellTiter-Glo ATP luminescence, 48 h; AID 686970, 2013; Potency, µM (top dose mostly 46.1 µM), without a hit: at the top dose activity, negative = less viability, usual class: cytotoxic; 360,000 tested, 1.6% active;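 further: NT is the 2HG producing partner of a matched IDH1 knockdown line; potency means the concentration at half of the fitted maximal effect; 0% = DMSO-treated cells and -100% = media-only wells without cells; nearly all actives have a fitted effect of over 55% in size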
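750 cells/well, RPMI + 5% FBS; 2 h settle, compound pin-transfer, 48 h at 37 degrees C. CellTiter-Glo 10 min RT, luminescence. Normalized to DMSO and media-only wells.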
TDP1 cell noCPT = qHTS for Inhibitors of human tyrosyl-DNA phosphodiesterase 1 (TDP1): qHTS in cells in absence of CPT; DT40 Tdp1-/- hTDP1 cells, no CPT, ATP luminescence, 48 h; Potency, µM (titrated, usually from 46.2 µM), inactives show top-dose activity change, negative = growth inhibition, most hits filed as inhibitors; AID 686978, 2013; 420,000 tested, 15% active; further: potency means the concentration at half of the fitted maximal effect; nearly all actives have a fitted effect of over 55% in size
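Compound effects on proliferation are scored in DT40 Tdp1-/-;hTDP1 cells in the absence of CPT. ATP levels (CellTiter-Glo luminescence) are recorded after a ≥48 hr, 37 °C incubation.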
DT40 TDP1 CPT = qHTS for Inhibitors of human tyrosyl-DNA phosphodiesterase 1 (TDP1): qHTS in cells in presence of CPT; chicken DT40 Tdp1-/-;hTDP1 cells + 20 nM CPT, ATP luminescence, 48 h; Potency, µM (doses to about 46.2 µM), for the others: at the top dose activity change, negative = growth inhibition, actives largely listed as inhibitors; 420,000 tested, 12% active; further: potency means the concentration at half of the fitted maximal effect; nearly all actives have a fitted effect of over 55% in size
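Cell growth measured by CellTiter-Glo luminescence after a minimum 48 h, 37 C compound exposure with 20 nM CPT in Tdp1-knockout DT40 cells stably expressing hTDP1, seeded 400/well; qHTS titration format.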
* = called active by the depositor; i = inactive; u = inconclusive; x = not tested or not shown; [ ] = dose if it differs, or a comment. An excerpt weighted towards active compounds, which were near 19% of everything screened. Unless noted, the call rests on the fitted dose curve; in most records, active means well fitted curve in the direction sought with a large enough effect; inconclusive means small, poorly fitted or top-dose-only effect, or another doubt; inactive means no such curve, though single readings can be large; an effect the other way counts as inactive or inconclusive. Unless noted, on the % scale 0 is the no-effect control and ±100 the full control effect.

SMILES	HT1080 IDH1KD tx	ELG1 repair inh	IL1B secr inh	HT1080NT lethal	TDP1 cell noCPT	DT40 TDP1 CPT
O=C(CSc1ccc(-c2ccccn2)nn1)Nc1ccc(F)c(F)c1	u	u	i	u	20.6µM*	20.6µM*
CS(=O)(=O)c1ccc(NC(=O)CCN2C(=O)C3CC=CCC3C2=O)cc1 (stereo not given)	8.3%	0.5%	-6.1	10.0%	5.2%	0.7%
Cc1ccc(C)c(SCC(=O)Nc2cc(C)nn2-c2ccc(F)cc2)c1	x	-15.0%	x	x	x	x
COCc1cc(C)[nH]c(=O)c1C(=O)NC12CC3CC(CC(C3)C1)C2	13.9%	18.3µM*	29.8	17.3%	-10.8%	-7.7%
O=C(Nc1cc(Cl)cc(Cl)c1)C(c1ccccc1)N1CCCCC1 (stereo not given)	-22.9%	-1.9%	u	-2.9%	u	20.6µM*
COc1ccc(CC(N)c2csc(Nc3nc(C)cnc3C)n2)cc1 (stereo not given)	u	x	-23.0	u	14.6µM*	18.4µM*
COc1ccc(CNc2ccnc(-c3ccccc3OC)n2)c(OC)c1	x	x	x	x	23.1µM*	13µM*
COc1ccc(NC(=O)c2cc(-c3ccccc3)nc3c2cnn3C(C)C)cc1	-16.6%	u	-70.0*	-1.1%	u	u
Cc1ccc(N2CCN(S(=O)(=O)c3ccc4c(c3)oc(=O)n4C)CC2C)cc1 (stereo not given)	-4.3%	3.5%	12.7	-10.2%	-8.7%	u
COc1ccc(C(=O)NCC(c2cccnc2)N2CCc3ccccc3C2)cc1 (stereo not given)	x	x	x	x	20.6µM*	11.6µM*
CC(=O)Oc1ccc(C23c4ccccc4C2(OC(C)=O)c2cc(OC(C)=O)ccc23)cc1 (stereo not given)	7.31µM*	x	-92.6*	7.31µM*	u	23.1µM*
Cc1onc(-c2c(F)cccc2Cl)c1C(=O)Nc1cccc2nsnc12	u	13.0%	u	-29.6%	3.66µM*	16.4µM*
O=C(Nc1ccc(C(=O)N2CCOCC2)cc1)c1cc(-c2cccnc2)nc2ccc(Br)cc12	-25.1%	9.2µM*	-53.1*	-29.4%	2.31µM*	2.31µM*
COc1cc(/C=C/C(=O)OCC(=O)Nc2cc(S(=O)(=O)N3CCCC3)ccc2Cl)cc(OC)c1OC	0.9%	u	22.7	3.7%	u	u
Cc1c(C(=O)N(Cc2ccncc2)CC2CCCO2)oc2c(F)cccc12 (stereo not given)	-13.3%	-5.2%	5.8	5.6%	-25.8%	-11.6%
O=[N+]([O-])c1ncn(Cc2ccccc2Cl)n1	12.6%	6.0%	31.1	7.6%	1.8%	1.3%
COc1ccc(/C=c2\[nH]c(=O)/c(=C/c3ccc(OC)c(OC)c3)[nH]c2=O)cc1OC	x	x	x	x	-23.0%	-1.4%
O=C(NCC(c1cccs1)N1CCOCC1)c1cc(-c2ccc(F)cc2)nc2ccccc12 (stereo not given)	-5.8%	u	-9.5	-1.0%	16.4µM*	u
COc1ccc(N(C)C(=O)CCn2cnc3onc(-c4ccc(F)cc4)c3c2=O)c(OC)c1	x	x	x	x	13µM*	20.6µM*
COc1cc(Cl)ccc1OC1(C)CCN(Cc2ccc(SC)cc2)C1 (stereo not given)	u	x	u	u	18.4µM*	13µM*
Cc1ccc(C(=O)c2coc3c2C(=O)C(=O)c2ccccc2-3)cc1	u	u	0.0	u	4.61µM*	3.26µM*
CNC(=O)C(Sc1nc(C)nc2c1oc1ccccc12)C(C)=O (stereo not given)	u	3.1%	2.8	-1.9%[9.24 µM]	u	-20.8%
CNc1oc(-c2ccc(COc3ccc(C)cc3)o2)nc1C#N	x	x	x	x	-22.3%	-13.2%
Cc1cccc(C)c1NC(=O)C(CCc1ccccc1)N1CCC(c2ccccc2)CC1 (stereo not given)	-0.7%	x	2.4	4.5%	18.4µM*	16.4µM*
CCOC(=O)c1ccc(N2C(=O)c3n[nH]c(C)c3C2c2ccco2)cc1 (stereo not given)	-7.0%	u	-18.5	-11.7%	-25.8%	-5.1%
SMILES	HT1080 IDH1KD tx	ELG1 repair inh	IL1B secr inh	HT1080NT lethal	TDP1 cell noCPT	DT40 TDP1 CPT
O=C(C[N+]1(CCO)CCOCC1)c1ccc(F)c2ccccc12	x	x	x	x	u	-117.2%
FC(F)(F)c1cccc(-n2cc(-c3ccccc3)c3c(N4CCCCC4)ncnc32)c1	x	x	x	x	23.1µM*	u
CCN(CC)C(=O)[C@H]1CC(CC(=O)NCCN2CCOCC2)C(=O)N2CCc3c([nH]c4ccccc34)[C@]12C (stereo not given in full)	3.8%	7.7%	-2.7	4.7%	-5.5%	-4.0%
C/C(=N\O)C(C)(C)Nc1cccc(Br)c1	-1.9%	11.6µM*	21.2	-10.6%	-27.1%	1.0%
COc1cc(NC(=O)c2cc3cc4ccc(OC)c(Cl)c4nc3s2)cc(OC)c1	x	x	x	x	-21.0%	-26.8%
Cc1noc(C)c1CSc1nnc2n(-c3ccccc3)c(=O)c3ccccc3n12	-8.8%	x	27.6	16.1%	-7.7%	u
COc1cc(C(=O)N(Cc2ccc(N(C)C)cc2)CC2CCCO2)cc(OC)c1OC (stereo not given)	x	x	x	x	u	-28.2%
CCOc1cccc(C2c3[nH]c4ccccc4c3CCN2C(=O)CSCc2ccc(F)cc2)c1 (stereo not given)	x	x	x	x	25.9µM*	18.4µM*
O=S(=O)(NCCc1ccccc1)c1cccc(S(=O)(=O)N2CCOCC2)c1	-0.4%	-2.3%	20.8	1.8%	u	-27.6%
O=C(COC(=O)c1c[nH]c(=O)[nH]c1=O)Nc1cccc([N+](=O)[O-])c1	-0.8%	18.7%	-5.3	13.5%	-0.3%	0.6%
CC(C)c1c(C(=O)N(C)CC2CCCN(C)C2)cnn1-c1nccc(-c2cccs2)n1 (stereo not given)	x	x	x	x	-17.9%	u
Clc1ccc(Oc2nc(N3CCOCC3)nc(N3CCOCC3)n2)cc1	8.5%	x	-14.9	12.4%	u	u
Cc1ccccc1NC(=O)c1sc2nc3c(c(-c4ccco4)c2c1N)CCC3	15.7%	23.1µM*	-69.5*	19.2%	u	u
COc1ccc(-c2cc(C(=O)NCC3CCCO3)c3ccccc3n2)c(OC)c1 (stereo not given)	1.2%	-4.1%	29.8	-0.4%	u	u

From PubChem
